Compounds without any hit were thinned out: in the full panel of roughly 83,000, 20% have a hit.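 Activity criterion: percent growth below 10, measured after cells in 96-well plates were exposed to a single compound concentration for 48 hours.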 Values without a mark were called inactive. Active and inactive are the calls of the source.

What all share (experiment): NCI-60 one-dose screen, 48 h (100 = growth as untreated, 0 = no growth, -100 = all killed)
One assay has as its system HCT-15 colon. The conditions noted are these: 10 µM unless noted.
A further assay concerns HT29 colon. To be noted: 10 µM unless noted.
A further assay concerns SNB-75 CNS. To be noted: 10 µM unless noted.
The test system of the next assay is SNB-19 CNS. The conditions noted are these: 10 µM unless noted.
Another assay has as its system U251 CNS. The conditions noted are these: 10 µM unless noted.
In the next assay the test system is PC-3 prostate. The conditions noted are these: 10 µM unless noted.
The subject of the next assay is SK-MEL-5 melanoma. The conditions noted are these: 10 µM unless noted.
The test system of another assay is UACC-62 melanoma. To be noted: 10 µM unless noted.
In the next assay the test system is SK-MEL-28 melanoma. The conditions noted are these: 10 µM unless noted.
The next assay concerns SK-MEL-2 melanoma. The conditions noted are these: 10 µM unless noted.
Another assay concerns EKVX NSCLC. The conditions noted are these: 10 µM unless noted.
The test system of a further assay is SN12C renal. The conditions noted are these: 10 µM unless noted.
The subject of another assay is UO-31 renal. To be noted: 10 µM unless noted.
The test system of another assay is TK-10 renal. The conditions noted are these: 10 µM unless noted.
For a further assay, the system named is ACHN renal. To be noted: 10 µM unless noted.
For the next assay, the system named is CAKI-1 renal. The conditions noted are these: 10 µM.
The next assay deals with A498 renal. The conditions noted are these: 10 µM unless noted.
The next assay has as its system CCRF-CEM leukemia. To be noted: 10 µM unless noted.
In a further assay the test system is MOLT-4 leukemia. The conditions noted are these: 10 µM unless noted.
The next assay concerns LOX IMVI melanoma. To be noted: 10 µM unless noted.

Consider `O=C1NC(=O)c2c1c1c3ccccc3ccc1c1[nH]c3ccccc3c21`, for which the growth in the assay on HCT-15 colon is 13.4%; in the assay with HT29 colon, 13.4%; with SNB-75 CNS it was -7.05% (active); with SNB-19 CNS it was 3.4% (active); in the assay with U251 CNS, 11.1%; in the assay with PC-3 prostate it was 1.07% (active). In addition, the growth with SK-MEL-5 melanoma was -18.1% (active); with UACC-62 melanoma, 15.2%; in the assay with SK-MEL-28 melanoma it was 18.9%; with SK-MEL-2 melanoma, -12.5% (active); in the assay with EKVX NSCLC it was 11.1%; with SN12C renal it was 17.3%. For the same molecule, the growth in the assay on UO-31 renal is -4.64% (active); in the assay with TK-10 renal, -4.05% (active); in the assay on ACHN renal, -2.53% (active); with CAKI-1 renal, 4.16% (active); in the assay on A498 renal it was -36.3% (active); in the assay on CCRF-CEM leukemia, 9.91% (active). Besides, the growth in the assay with MOLT-4 leukemia is 3.16% (active).
As to `O=S(=O)(NCCCNc1nccc(-n2cnc3ccccc32)n1)c1ccc(F)cc1`, the growth was 82.8% with HCT-15 colon; 92.8% in the assay on HT29 colon; 82.5% in the assay with SNB-75 CNS; 92.6% in the assay with SNB-19 CNS; 93.8% in the assay on U251 CNS; 69.3% in the assay with PC-3 prostate. Moreover, the growth was 2.63% (active) in the assay with SK-MEL-5 melanoma; 61.6% with UACC-62 melanoma; 74% in the assay with LOX IMVI melanoma; 85.8% in the assay on SK-MEL-2 melanoma; 61.2% with EKVX NSCLC; 89% in the assay with SN12C renal. For the same molecule, the growth in the assay with UO-31 renal was 59.3%; in the assay with TK-10 renal, 91.9%; in the assay on ACHN renal it was 81.1%; with CAKI-1 renal, 71%; with A498 renal it was 70.6%; in the assay on CCRF-CEM leukemia, 49.1%. Further, the growth in the assay on MOLT-4 leukemia is 33.2%.
On to `Oc1ccc(CSc2nnc(-c3ccc(Oc4ccccc4)cc3)o2)c2cccnc12`, for which the growth was 9.07% (active) with HCT-15 colon; 94.4% in the assay with HT29 colon; -25.3% (active) in the assay on SNB-75 CNS; 17.3% with SNB-19 CNS; -4.12% (active) in the assay with U251 CNS; 20.4% in the assay with PC-3 prostate. Further, the growth with SK-MEL-5 melanoma was 16.6%; in the assay on UACC-62 melanoma it was 22.6%; in the assay with SK-MEL-28 melanoma, 52.2%; with SK-MEL-2 melanoma, 39.9%; with EKVX NSCLC, 23.6%; with SN12C renal it was 23.8%. In addition, the growth in the assay with UO-31 renal was 2.75% (active); in the assay on TK-10 renal, 34.8%; in the assay with ACHN renal it was -2.93% (active); with CAKI-1 renal, 60.3%; with A498 renal, 78.9%; with CCRF-CEM leukemia, 16%. Also, the growth with MOLT-4 leukemia was 26.9%.
Take `CC(C)=CCc1c(O)c(CC=C(C)C)c2c(c1O)C(=O)C1=C[C@@H]3C[C@H]4C(C)(C)O[C@@](C/C=C(\C)C(=O)O)(C3=O)[C@@]14O2`: the growth with HCT-15 colon was -30% (active); in the assay with HT29 colon, -11.1% (active); in the assay with SNB-75 CNS it was 33.7%; in the assay with SNB-19 CNS, 41.6%; in the assay on U251 CNS it was -71.9% (active); in the assay with PC-3 prostate, 11.3%. In addition, the growth was -94.9% (active) in the assay with SK-MEL-5 melanoma; -22.3% (active) in the assay on UACC-62 melanoma; -97% (active) in the assay on LOX IMVI melanoma; -53% (active) with SK-MEL-2 melanoma; -3.05% (active) in the assay on EKVX NSCLC; 12.3% in the assay with SN12C renal. The growth with UO-31 renal is -30.9% (active); in the assay with ACHN renal, -0.932% (active); with A498 renal, -31.6% (active); with CCRF-CEM leukemia it was 1.76% (active); in the assay with MOLT-4 leukemia, 1.93% (active).
As for `N=c1c2cc(-c3ccccc3)oc2ncn1/N=C/c1ccccc1`, the growth was 36.9% in the assay on HCT-15 colon; 73.6% with HT29 colon; 67% in the assay on SNB-75 CNS; 87.5% in the assay on SNB-19 CNS; 84.7% in the assay on U251 CNS; 71.9% in the assay with PC-3 prostate. Besides, the growth in the assay with SK-MEL-5 melanoma was 90.8%; in the assay on UACC-62 melanoma it was 47.6%; in the assay on SK-MEL-28 melanoma it was 83.4%; in the assay with SK-MEL-2 melanoma, 97.2%; in the assay with EKVX NSCLC, 86.5%; in the assay with SN12C renal, 86.1%. The growth is 85.6% in the assay on UO-31 renal; 80.3% in the assay with TK-10 renal; 75.1% in the assay on ACHN renal; 67.5% in the assay with CAKI-1 renal; 77.8% in the assay with A498 renal; 64% with CCRF-CEM leukemia. Besides, in the assay with MOLT-4 leukemia, the growth is 65.3%.
`CC1CCN(S(=O)(=O)c2ncsc2-c2ccccc2)CC1`: the growth was 79% in the assay with HCT-15 colon; 88.5% with HT29 colon; 55.6% in the assay on SNB-75 CNS; 83% in the assay on SNB-19 CNS; 57.9% in the assay with U251 CNS; 80.8% in the assay with PC-3 prostate. Besides, the growth in the assay with SK-MEL-5 melanoma was 96.8%; in the assay with UACC-62 melanoma it was 96.5%; with SK-MEL-28 melanoma it was 75.3%; in the assay on SK-MEL-2 melanoma, 96.2%; with EKVX NSCLC, 74.7%; with SN12C renal it was 95.4%. The growth was 86.9% in the assay on UO-31 renal; 127% with TK-10 renal; 87% in the assay with ACHN renal; 77.4% in the assay with CAKI-1 renal; 81.6% with A498 renal; 74.2% in the assay with CCRF-CEM leukemia. Further, the growth in the assay on MOLT-4 leukemia is 66.7%.
